PubChem BioAssay (Tox21)
Records with an inconclusive call do not appear. Calls of active or inactive are those of the source. Calls come from the whole dose curve; as a rule, active = well fitted curve in the direction sought with a large enough effect in the repeat runs; inconclusive = weak or mixed curves; inactive = no such curve, though single readings can be large; an effect the other way counts as inactive or inconclusive.

Legend:
[1] = qHTS RealTime-Glo MT Cell Viability Assay in HepG2 cells - 40 hour (AID 1224870); note: nearly all actives have a fitted effect of over 50% in size
Method in brief: (§1)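 HepG2 cells (600/well) mixed with RealTime-Glo MT reagent, settled 5 h at 37 C/5% CO2 before compound addition. Nonlytic NanoLuc luminescence from viable-cell prosubstrate reduction read repeatedly during 40 h treatment at 37 C.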

[2] = A CellTox Green Cytotoxicity Assay to monitor cytotoxicity in HEK293 cells - 40 hour (AID 1224871); note: nearly all actives have a fitted effect of over 45% in size
Method in brief: (§2)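 Cytotoxicity was tracked continuously in HEK293 cells by a DNA-binding dye excluded from viable cells. Compounds were transferred in DMSO 5 h after seeding; fluorescence was recorded at intervals up to 40 h.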

[3] = qHTS RealTime-Glo MT Cell Viability Assay in HEK293 cells - 16 hour (AID 1224872); note: top concentration of the series differs between compounds; nearly all actives have a fitted effect of over 50% in size
Method in brief: (§3)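 Tox21 10K qHTS, HEK293, 600 cells/well, RealTime-Glo reagent co-dispensed with cells; 5 h preincubation, compound by pintool, 37 C, luminescence at 0–40 h.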

[4] = qHTS RealTime-Glo MT Cell Viability Assay in HepG2 cells - 8 hour (AID 1224873); note: nearly all actives have a fitted effect of over 55% in size
Method in brief: as §1

[5] = qHTS RealTime-Glo MT Cell Viability Assay in HEK293 cells - 40 hour (AID 1224874); conditions: RealTime-Glo luminescence; max response: active compounds read low; note: nearly all actives have a fitted effect of over 50% in size
Method in brief: (§4)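 Nonlytic bioluminescent viability monitoring. HEK293 at 600 cells/well with reagent; 5 h settle; compound transfer by pintool; plates held at 37 C and read at set time points.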

[6] = A CellTox Green Cytotoxicity Assay to monitor cytotoxicity in HEK293 cells - 24 hour (AID 1224875); note: series mostly up to about 77 µM; nearly all actives have a fitted effect of over 45% in size
Method in brief: as §2

[7] = A CellTox Green Cytotoxicity Assay to monitor cytotoxicity in HepG2 cells - 16 hour (AID 1224876); note: nearly all actives have a fitted effect of over 45% in size
Method in brief: (§5)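 Real-time, homogeneous cytotoxicity readout: dead-cell DNA staining by CellTox Green in HepG2 monolayers, fluorescence measured at timed intervals up to 40 h of continuous compound exposure.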

[8] = qHTS RealTime-Glo MT Cell Viability Assay in HepG2 cells - 32 hour (AID 1224877); note: nearly all actives have a fitted effect of over 55% in size
Method in brief: (§6)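 Cells + NanoLuc/prosubstrate dispensed (600 cells/well) → 5 h at 37 C/5% CO2 → compounds in DMSO transferred → 40 h incubation at 37 C, luminescence read at 0, 8, 16, 24, 32, 40 h.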

[9] = A CellTox Green Cytotoxicity Assay to monitor cytotoxicity in HepG2 cells - 24 hour (AID 1224878); note: nearly all actives have a fitted effect of over 45% in size
Method in brief: as §5

[10] = A CellTox Green Cytotoxicity Assay to monitor cytotoxicity in HepG2 cells - 40 hour (AID 1224879); note: nearly all actives have a fitted effect of over 40% in size
Method in brief: as §5

[11] = qHTS RealTime-Glo MT Cell Viability Assay in HEK293 cells - 0 hour (AID 1224880)
Method in brief: as §4

[12] = A CellTox Green Cytotoxicity Assay to monitor cytotoxicity in HEK293 cells - 32 hour (AID 1224881); note: nearly all actives have a fitted effect of over 40% in size
Method in brief: as §2

[13] = A CellTox Green Cytotoxicity Assay to monitor cytotoxicity in HepG2 cells - 0 hour (AID 1224882); note: nearly all actives have a fitted effect of over 35% in size
Method in brief: as §5

[14] = A CellTox Green Cytotoxicity Assay to monitor cytotoxicity in HepG2 cells - 32 hour (AID 1224883); note: nearly all actives have a fitted effect of over 50% in size
Method in brief: as §5

[15] = qHTS RealTime-Glo MT Cell Viability Assay in HepG2 cells - 16 hour (AID 1224885); note: nearly all actives have a fitted effect of over 50% in size
Method in brief: as §6

[16] = qHTS RealTime-Glo MT Cell Viability Assay in HEK293 cells - 24 hour (AID 1224886)
Method in brief: as §3

[17] = qHTS RealTime-Glo MT Cell Viability Assay in HEK293 cells - 8 hour (AID 1224887)
Method in brief: as §4

[18] = qHTS RealTime-Glo MT Cell Viability Assay in HepG2 cells - 0 hour (AID 1224889); note: nearly all actives have a fitted effect of over 50% in size
Method in brief: as §6

[19] = A CellTox Green Cytotoxicity Assay to monitor cytotoxicity in HEK293 cells - 16 hour (AID 1224888); note: nearly all actives have a fitted effect of over 35% in size
Method in brief: as §2

[20] = A CellTox Green Cytotoxicity Assay to monitor cytotoxicity in HEK293 cells - 8 hour (AID 1224884); note: nearly all actives have a fitted effect of over 35% in size
Method in brief: as §2
% is set by controls: 0 for no effect and ±100 for the full control effect.

CC1(C)CC(O)CC(C)(C)N1[O]
inactive: Potency [1] | Potency [2] | Potency [3] | outcome [4] | max response [5] 6.37% | Potency [6] | Potency [7] | Potency [8] | Potency [9] | Potency [10] | Potency [11] | Potency [12] | Potency [13] | Potency [14] | outcome [15] | Potency [16] | Potency [17] | Potency [18]

O=C1CCCN1CCO
inactive: Potency [1] | Potency [2] | Potency [3] | outcome [4] | max response [5] -23.9% | Potency [6] | Potency [7] | Potency [8] | Potency [9] | Potency [10] | Potency [11] | Potency [12] | Potency [13] | Potency [14] | outcome [15] | Potency [16] | Potency [19] | Potency [18]

CNc1ccccc1
inactive: Potency [1] | Potency [2] | Potency [3] | outcome [4] | max response [5] 4.77% | Potency [6] | Potency [7] | Potency [8] | Potency [9] | Potency [10] | Potency [11] | Potency [12] | Potency [13] | Potency [14] | Potency [20] | outcome [15] | Potency [17] | Potency [19] | Potency [18]

CCC(C)C1N=C(C)C(C)S1 (centres undefined)
inactive: Potency [1] | Potency [2] | Potency [3] | outcome [4] | max response [5] 6.11% | Potency [6] | Potency [7] | Potency [8] | Potency [9] | Potency [10] | Potency [11] | Potency [12] | Potency [13] | Potency [14] | outcome [15] | Potency [16] | Potency [17] | Potency [19] | Potency [18]

O=C(c1ccco1)N1CCNCC1
inactive: Potency [1] | Potency [2] | Potency [3] | outcome [4] | max response [5] 3.57% | Potency [6] | Potency [7] | Potency [8] | Potency [9] | Potency [10] | Potency [11] | Potency [12] | Potency [13] | Potency [14] | outcome [15] | Potency [17] | Potency [18]

COc1ccc(CN(CCN(C)C)c2ncccn2)cc1
inactive: Potency [1] | Potency [2] | Potency [3] | outcome [4] | max response [5] 4.01% | Potency [6] | Potency [7] | Potency [8] | Potency [9] | Potency [10] | Potency [11] | Potency [12] | Potency [13] | Potency [14] | Potency [20] | outcome [15] | Potency [16] | Potency [18]

O=C(O)CNc1ccccc1
inactive: Potency [1] | Potency [2] | Potency [3] | outcome [4] | max response [5] 5.54% | Potency [6] | Potency [7] | Potency [8] | Potency [9] | Potency [10] | Potency [11] | Potency [12] | Potency [13] | Potency [14] | outcome [15] | Potency [16] | Potency [17] | Potency [19] | Potency [18]

CC(C)(C)c1cc(C=O)cc(C(C)(C)C)c1O
inactive: Potency [1] | Potency [2] | Potency [3] | outcome [4] | max response [5] -0.177% | Potency [6] | Potency [7] | Potency [8] | Potency [9] | Potency [10] | Potency [11] | Potency [12] | Potency [13] | Potency [14] | outcome [15] | Potency [16] | Potency [19] | Potency [18]

Nc1ncnc2c1ncn2[C@@H]1O[C@H](CO)[C@@H](O)[C@H]1O
inactive: Potency [1] | Potency [2] | Potency [3] | outcome [4] | max response [5] 6.09% | Potency [6] | Potency [7] | Potency [8] | Potency [9] | Potency [10] | Potency [11] | Potency [12] | Potency [13] | Potency [14] | outcome [15] | Potency [17] | Potency [19] | Potency [18]

Cc1ccc(S(=O)(=O)NC(=O)NC2CCCC2)cc1
inactive: Potency [1] | Potency [2] | Potency [3] | outcome [4] | max response [5] 0.385% | Potency [6] | Potency [7] | Potency [8] | Potency [9] | Potency [10] | Potency [11] | Potency [12] | Potency [13] | Potency [14] | outcome [15] | Potency [16] | Potency [17] | Potency [19] | Potency [18]

CCCCC(CC)COCCC#N (centres undefined)
inactive: Potency [1] | Potency [2] | Potency [3] | outcome [4] | max response [5] 12.6% | Potency [6] | Potency [7] | Potency [8] | Potency [9] | Potency [10] | Potency [11] | Potency [12] | Potency [13] | Potency [14] | outcome [15] | Potency [16] | Potency [17] | Potency [19] | Potency [18]

N#C[C@@H]1CC(F)(F)CN1C(=O)CNC1CC2CCC(C1)N2c1ncccn1 (some centres undefined)
inactive: Potency [1] | Potency [2] | Potency [3] | outcome [4] | max response [5] 1.88% | Potency [6] | Potency [7] | Potency [8] | Potency [9] | Potency [10] | Potency [11] | Potency [12] | Potency [13] | Potency [20] | outcome [15] | Potency [16] | Potency [17] | Potency [19] | Potency [18]

CC(C)(C(=O)O)c1ccc(C(O)CCCN2CCC(C(O)(c3ccccc3)c3ccccc3)CC2)cc1 (centres undefined)
inactive: Potency [1] | Potency [2] | Potency [3] | outcome [4] | max response [5] 1.75% | Potency [6] | Potency [7] | Potency [8] | Potency [9] | Potency [10] | Potency [11] | Potency [12] | Potency [13] | Potency [14] | Potency [20] | outcome [15] | Potency [17] | Potency [19] | Potency [18]

C/C(=C(\CCO)SS/C(CCO)=C(\C)N(C=O)Cc1cnc(C)nc1N)N(C=O)Cc1cnc(C)nc1N
inactive: Potency [1] | Potency [2] | Potency [3] | outcome [4] | max response [5] 7.21% | Potency [6] | Potency [7] | Potency [8] | Potency [9] | Potency [10] | Potency [11] | Potency [12] | Potency [13] | Potency [20] | outcome [15] | Potency [16] | Potency [17] | Potency [19] | Potency [18]
